Source: PubChem BioAssay AID485364 (National Center for Advancing Translational Sciences (NCATS), 2010)
The campaign covered roughly 360,000 compounds. About 11,000 (3.1%) were called active. About 4% were inconclusive and are not listed. The call rests on the fitted dose curve; in most records, active means well fitted inhibition curve with a large enough effect; inconclusive means small, poorly fitted or top-dose-only effect; inactive means no such curve, though single readings can be large or run the other way. The sample as a whole holds a higher share of actives than the screen did.

target: Schistosoma mansoni thioredoxin glutathione reductase (TGR) (UniProt Q962Y6); assay: qHTS Assay for the Inhibitors of Schistosoma Mansoni Peroxiredoxins; settings: purified TGR, DTNB reduction, TNB absorbance 405 nm; series mostly up to 114 µM; activity change, negative = inhibition: at the top concentration; further: nearly all actives have a fitted effect of over 60% in size
Outline: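 First, TGR (20 nM dispensed) and NADPH were mixed with compound. Second, a 15 min room-temperature incubation followed. Third, further NADPH and then DTNB were added to start the reaction. Finally, TNB absorbance was monitored kinetically.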
On the % scale 0 is the no-effect control and ±100 the full control effect; potency means the concentration at half of the fitted maximal effect.

| SMILES | activity change, negative = inhibition | Potency |
| --- | --- | --- |
| CCOC(=O)c1c(NC(=O)COc2cc(C)ccc2C(C)C)sc(C)c1C | -1.77% (inactive) | – |
| CC(CCCc1ccccc1)NC(=O)c1nn(-c2ccc(Cl)cc2)nc1CO (stereo not drawn) | -0.0745% (inactive) | – |
| COc1cc(OC)cc(-c2nc3nc(C)c(CCC(=O)Nc4ccc(C)cc4)c(C)n3n2)c1 | -1.28% (inactive) | – |
| CCOC(=O)N1CCN(CC(=O)c2ccc3c(c2)CCN3)CC1 | 0.36% (inactive) | – |
| CCCNC(=S)N1CCC(NC(=O)c2ccc(OC)cc2)CC1 | -0.926% (inactive) | – |
| NC(=O)c1c(NC(=O)CSc2nnc(-c3ccco3)n2N)sc2c1CCCC2 | – | 11.2 µM (active) |
| Cc1ccc(C2=C/C(=C\c3cccnc3)C(=O)O2)cc1 | -8.03% (inactive) | – |
| Cc1ccccc1NC(=O)CN1C(=O)C(C)(C)c2ccccc21 | 5.62% (inactive) | – |
| COc1ccc(OC)c(NC(=O)CSc2nc3ccccc3nc2N2CCCCC2)c1 | 8.33% (inactive) | – |
| O=C(/C=C/c1ccc(Cl)cc1Cl)c1cccnc1 | – | 8.91 µM (active) |
| O=C(NCc1ccco1)c1ccc(Cn2c(=O)c3sccc3n(Cc3ccc(F)cc3)c2=O)cc1 | 1.62% (inactive) | – |
| O=C(O)c1ccc(CSc2nc3cccnc3n2Cc2cccc(F)c2)cc1 | 9.94% (inactive) | – |
| Cc1nc2c(c(C)nn2-c2ccccc2)c(C)c1CCC(=O)NCCc1ccc(Cl)cc1 | 2.65% (inactive) | – |
| CCN1CC(CN(C)Cc2nc(-c3ccc(Cl)cc3)no2)CC1=O (stereo not drawn) | -4.79% (inactive) | – |
| Cc1c(CNCCc2ccccc2)c(C(=O)O)c(C)n1-c1ccccc1 | – | 44.7 µM (active) |
| CN(Cc1ccccn1)Cc1nc(-c2ccc(Cl)cc2)no1 | – | 28.2 µM (active) |
| O=C(NCc1ccccc1Cl)C(=O)NCC1CCCN1S(=O)(=O)c1cccs1 (stereo not drawn) | 2.19% (inactive) | – |
| O=C(CSCc1cccs1)N1CCCC1 | -0.5% (inactive) | – |
| COc1ccc(C(C)=O)cc1COC(=O)Cn1cnc2ccccc2c1=O | – | 39.8 µM (active) |
| COc1ccccc1CNS(=O)(=O)c1cc(Br)cc2c1N(C(C)=O)C(C)C2 (stereo not drawn) | -2.24% (inactive) | – |
| CCN(CC)c1ccc(NS(=O)(=O)c2cc(-c3cc(C)no3)ccc2C)c(C)c1 | -22.1% (inactive) | – |
| CCOc1ccc(N(CC)C(=O)c2cc3c(=O)oc4ccccc4c3s2)cc1 | -10.1% (inactive) | – |
| O=C(CSc1ccc(-c2ccco2)nn1)Nc1cccc(F)c1 | – | 10 µM (active) |
| O=C(CCl)Nc1cccc(CP(=O)(c2ccccc2)c2ccccc2)c1 | – | 11.2 µM (active) |
| CC(C)OCCCNC(=O)CNC(=O)c1cccs1 | 1% (inactive) | – |

| SMILES | activity change, negative = inhibition | Potency |
| --- | --- | --- |
| CC(Sc1oc(-c2ccco2)nc1S(=O)(=O)c1ccc(Br)cc1)c1ccccc1 (stereo not drawn) | -2.2% (inactive) | – |
| Cc1nc2ccccc2c(-c2ccccc2)c1C(=O)c1ccccc1 | -13.7% (inactive) | – |
| O=C(CN1C(=O)COc2ccc(S(=O)(=O)N3CCOCC3)cc21)N1CCN(c2cccc(Cl)c2)CC1 | 0.662% (inactive) | – |
| Cc1cc(C)n(CCNC(=O)CC2C(=O)NCCN2Cc2ccc(C)o2)n1 (stereo not drawn) | – | 39.8 µM (active) |
| O=S(=O)(c1ccc(Br)cc1)c1nnn2c1nc(N1CCOCC1)c1sccc12 | 4.43% (inactive) | – |
| Cc1ccc(C(=O)C(=S)N2CCOCC2)cc1 | -13.4% (inactive) | – |
| COc1cc(OC)cc(C(=O)NCCc2csc3nc(-c4ccccc4F)nn23)c1 | 2.26% (inactive) | – |
| Cn1c(=O)c2c(SCC(=O)NCC3CCCO3)nc(-c3ccccc3F)nc2n(C)c1=O (stereo not drawn) | 4.44% (inactive) | – |
| O=C(CSc1nccn1Cc1ccc(Cl)cc1)NCc1ccccc1 | -4.14% (inactive) | – |
| CCC(C)NC(=O)CCCc1ccccc1 (stereo not drawn) | 0.801% (inactive) | – |
| C[C@@H]1C[C@@H]2O[C@H]2/C=C\C=C\C(=O)Cc2c(Cl)c(O)cc(O)c2C(=O)O1 | – | 4.47 µM (active) |
| CCC(C(=O)Nc1cc(OC)ccc1OC)n1c(=O)c(C(F)(F)F)nc2ccccc21 (stereo not drawn) | 9.99% (inactive) | – |
| COc1ccc(N2CCN(c3cc(C)nc4nncn34)CC2)cc1 | 0.741% (inactive) | – |
| Cc1ccc(-c2nnc(SCC(=O)NCc3ccccc3)nc2-c2ccc(C)cc2)cc1 | 0.946% (inactive) | – |
| Cc1ccc(-c2csc(NC3OC(=O)c4ccccc43)n2)cc1 (stereo not drawn) | – | 28.2 µM (active) |
| CC(C)c1ccc(O)c(CN2CCN(c3ccccc3)CC2)c1 | 4.78% (inactive) | – |
| O=C(Nc1cc(Cl)cc(Cl)c1)c1ccc2c(c1)N(Cc1cccc(Cl)c1)C(=O)c1ccccc1S2=O (stereo not drawn) | 2.83% (inactive) | – |
| COc1ccccc1NC(=O)CCN1CCN(c2ccc(Cl)cc2)CC1 | -16.8% (inactive) | – |
| COc1ccc(NC(=O)c2ccc3oc(=O)c(S(=O)(=O)c4ccc(F)cc4)cc3c2)c(OC)c1 | – | inactive |
| C/C(=C\c1ccccc1)C1NC(=O)c2c(sc3c2CCCC3)N1 (stereo not drawn) | -10.9% (inactive) | – |
| COC(=O)Cc1ccc(NC(=S)NCc2ccco2)cc1 | -28.3% (inactive) | – |
| COc1ccc(C(=O)c2c(C)oc3cc([N+](=O)[O-])c(O)c([N+](=O)[O-])c23)cc1 | -31.7% (inactive) | – |
| CC(=O)N(C1=C(Cl)C(=O)c2ccccc2C1=O)c1ccc(C(=O)O)cc1 | – | 0.224 µM (active) |
| COc1ccc(NS(=O)(=O)c2ccc3oc(SCC(N)=O)nc3c2)cc1 | -0.717% (inactive) | – |
| Cc1cccc(C)c1NC(=O)CCCSc1nnc(-c2ccco2)n1-c1ccccc1 | – | 89.1 µM (active) |

| SMILES | activity change, negative = inhibition | Potency |
| --- | --- | --- |
| CCOC(=O)C(C(=O)OCC)C(C#N)c1ccccc1 (stereo not drawn) | -0.421% (inactive) | – |
| CN(C)CCCn1c(N)c(C#N)c2nc(C#N)c(C#N)nc21 | – | 20 µM (active) |
| CCOC(=O)N1CCC(NC(=O)c2cnn(-c3cccc(C)c3)c2C2CCN(C(=O)OC(C)(C)C)CC2)CC1 | -12.9% (inactive) | – |
| CCOc1ccc(N(CC)S(=O)(=O)N2CCCC(C(=O)NCc3ccc(Cl)cc3)C2)cc1 (stereo not drawn) | 2.95% (inactive) | – |
| COc1ccc(-n2c(SC)nc3sc4c(c3c2=O)CCN(C(C)=O)C4)cc1 | 7.25% (inactive) | – |
| CN1CCN(C(=O)C2=C[C@H](c3ccc4c(c3)OCO4)C[C@H](OCc3ccc(CO)cc3)O2)CC1 | -1.84% (inactive) | – |
| Oc1ccc2ccccc2c1C=Nc1ccccc1 | – | 12.6 µM (active) |
| CCc1ccc(NC(=O)C2CCCN2S(=O)(=O)c2ccc3nc(-c4ccccc4)[nH]c3c2)cc1 (stereo not drawn) | -9.77% (inactive) | – |
| Cc1cc(C(=O)OCC(=O)Nc2ccccc2Cl)c(C)o1 | -10.9% (inactive) | – |
| O=S(=O)(NC1CC1)c1ccc(F)c(F)c1 | 6.35% (inactive) | – |
| CCN(Cc1ccccc1)S(=O)(=O)c1ccc2c(c1)CCCN2C(C)=O | -1.01% (inactive) | – |
| Cc1c(Cl)cccc1NC(=O)CCS(=O)(=O)c1ccc2c(c1)oc(=O)n2C | -35.2% (inactive) | – |
| Cc1oc2c(c1C(=O)Nc1ccc(F)c(F)c1)C1=NCCN1C=N2 | -3.92% (inactive) | – |
| CC(C)(C)c1ccc(C(=O)NCC(c2ccco2)S(=O)(=O)c2ccc(F)cc2)cc1 (stereo not drawn) | – | 11.2 µM (active) |
| CC(C)c1ccc(NC(=O)Cn2c3ncccc3c(=O)n2-c2ccccc2)cc1 | -12% (inactive) | – |
| CCc1ccc(S(=O)(=O)c2nnn3c2nc(N2CCN(CC)CC2)c2sccc23)cc1 | 0.202% (inactive) | – |
| CCOC(=O)c1cc2c(=O)n3ccccc3nc2n(CCCOC)c1=NC(=O)C(C)(C)Oc1ccc(Cl)cc1 | 9.19% (inactive) | – |
| COc1cc(OC)cc(C(=O)Nc2c(C(=O)Nc3ccc(F)cc3)oc3ccccc23)c1 | 4.09% (inactive) | – |
| COc1ccc(C(=O)c2oc3ccc(Br)cc3c2NC(C)=O)cc1 | 13.6% (inactive) | – |
| COc1ccc(-n2c(=O)c3c(c4cc(OC)ccc4n3C)n(Cc3cccc(C)c3)c2=O)cc1 | -3.96% (inactive) | – |
| Cc1cc(C)c2oc(C(=O)Nc3ccc(S(=O)(=O)N(C)c4ccccc4)cc3)cc(=O)c2c1 | 14.3% (inactive) | – |
| Cc1ccc(CNC(=O)c2c(O)nc3c(C)cccn3c2=O)cc1 | 1.88% (inactive) | – |
| CCOC(=O)c1c(C)[nH]c(CCC(=O)NCCCN2CCN(c3cc(C)ccc3C)CC2)c1C | -6.6% (inactive) | – |
| CCN(CC)S(=O)(=O)c1ccc2c(c1)nc(CN(C)C(=O)Nc1ccc(Cl)cc1)n2C | 4.09% (inactive) | – |
| CCn1cc(C(=O)N2CCN(c3cc(C)ccc3C)CC2)c(=O)c2cc(S(=O)(=O)N(C)C3CCCCC3)ccc21 | 7.58% (inactive) | – |

| SMILES | activity change, negative = inhibition | Potency |
| --- | --- | --- |
| Cc1ccc(CCNC(=O)Cn2c(-c3cccs3)cc3cc(F)ccc32)cc1 | -2.72% (inactive) | – |
| CCCSc1ncc(Cl)c(C(=O)Nc2sc3c(c2C(=O)NCCOC)CCCC3)n1 | -1.84% (inactive) | – |
| O=C(Nc1ccccc1N1CCOCC1)c1csc2c1CCCC2 | -5.36% (inactive) | – |
| O=c1c2cccnc2n(Cc2cccc(F)c2)c(=O)n1Cc1ccccc1Cl | 1.91% (inactive) | – |
| Cc1cc(NC(=O)CSc2nnnn2-c2ccc(F)cc2)no1 | 7.99% (inactive) | – |
| Cc1ccc(C)c(N2C(=O)N(Cc3c(F)cccc3Cl)c3ccccc3S2(=O)=O)c1 | 12.1% (inactive) | – |
| CCOc1cc(-c2nnc(SCC(=O)NC3CCCC3)nc2-c2ccc(OC)c(OCC)c2)ccc1OC | -5.17% (inactive) | – |
| COC(=O)c1sccc1NN1C(=O)c2ccccc2C1=O | -0.191% (inactive) | – |
| O=C(CSc1nnc(-c2ccccc2F)o1)Nc1cccc(C(F)(F)F)c1 | 1.64% (inactive) | – |
| Cc1ccccc1C(=O)Nc1nnc(S(=O)(=O)N(C)c2ccc(Cl)cc2)s1 | -8.91% (inactive) | – |
| COc1ccc(NC(=O)CSc2nc(SC)ns2)c(OC)c1 | 26.6% (inactive) | – |
| COc1cccc(C2C(C(=O)Nc3ccc(C)cc3C)=C(C)Nc3c(C(=O)Nc4ccccc4)cnn32)c1 (stereo not drawn) | -6.99% (inactive) | – |
| COc1cc(/C=N/O)cc(Br)c1OS(=O)(=O)c1ccc(C)cc1 | 12.5% (inactive) | – |
| COc1ccccc1NC(=O)c1cc(Cl)nnc1Cl | -15.3% (inactive) | – |
| Cc1ccc(-n2nc(-c3ccco3)cc2C(=O)NCc2cccnc2)cc1 | – | 3.55 µM (active) |
| Cc1cc(C)c(S(=O)(=O)n2cc(C(C)C(N)C(=O)O)c3ccccc32)c(C)c1 (stereo not drawn) | – | 10 µM (active) |
| C#Cc1ccc([C@@H]2C=C(C(=O)O)O[C@H](OCCCCO)C2)cc1 | – | 39.8 µM (active) |
| CCOc1ccccc1C(=O)Nc1ccc2c(c1)N(C)C(=O)c1ccccc1S2 | -1.15% (inactive) | – |
| CC1=C(c2ccc(Cl)cc2)S(=O)(=O)N=C1N1CCN(c2cc(C)ccc2C)CC1 | -2.39% (inactive) | – |
| O=C(Nc1cc(C(F)(F)F)ccc1Cl)c1cc2nc(-c3ccc4c(c3)OCO4)cc(C(F)(F)F)n2n1 | 10% (inactive) | – |
| Cc1cccc(NC(=O)COC(=O)CCc2ccccc2)c1C | -1.65% (inactive) | – |
| CCOC(=O)c1c(N)n(-c2cccc(C)c2C)c2nc3ccccc3nc12 | – | inactive |
| O=c1[nH]c2ccccc2n2c(-c3ccccc3)nnc12 | – | 0.1 µM (active) |
